Lassa entry inh: Lassa virus entry inhibition. AID 540256. hit rate 1.2% among 300,000. Lassa virus pseudotype entry inhibition, cell reporter. Potency, µM (top dose mostly 37.9 µM), for the others: at the top dose activity change, negative = inhibition, hits mostly inhibitors; calls by dose curve; tested in HEK293 cells; further: potency means the concentration at half of the fitted maximal effect; nearly all actives have a fitted effect of over 50% in size
Pf growth 96h: P. falciparum growth inhibition at 96 hours | hit rate 6.9% among 320,000 | P. falciparum luciferase reporter growth, 96 h | Potency, µM (series often up to 28.7 µM), for inactives: at the top dose activity change, negative = inhibition, hits mostly inhibitors; further: potency means the concentration at half of the fitted maximal effect
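Readout is luminescence from an integrated firefly luciferase in P. falciparum. Red cells, 2% hematocrit and 0.05% parasitemia final, were cultured with compound through two parasite generations (96 hours) at 37 C, 5% CO2.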
HCMV antiviral: blocks human cytomegalovirus replication | hit rate 4.5% among 410,000 | AID 1259415 | activity change, negative = inhibition, % at 57.5 µM | HFF cells, HCMV-luciferase reporter, 72 h; stronger effect = lower value; in the data active means activity change below about -60%; inconclusive means no clear call, values can overlap the other calls; inactive means above about -39%
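After 16 h attachment at 37C, HFF cells received test compound and HCMV-luciferase (1 PFU/cell); reporter luminescence read 72 h later, data normalized against buffer-only and known inhibitor Salinomycin.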
Pf growth 48h: inhibits P. falciparum growth in the first generation, 48 h | P. falciparum luciferase growth in erythrocytes, 48 h | Potency, µM (titrated, usually from 28.7 µM), for inactives: at the highest dose activity change, negative = inhibition, hits mostly inhibitors | hit rate 5.9% among 310,000 | AID 504832; further: potency means the concentration at half of the fitted maximal effect
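Erythrocytes infected with P. falciparum carrying an integrated firefly luciferase reporter (2% hematocrit, 0.1% parasitemia final) were exposed to compounds in RPMI 1640 with 0.5% Albumax at 37 C, 5% CO2. Growth inhibition was scored as reduced luminescence.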
Marburg entry inh: blocks Marburg virus binding to or entry into cells; Marburg virus pseudotyped entry inhibition, cell reporter; AID 540276; hit rate 1.8% among 300,000; Potency, µM (doses to about 37.8 µM), without a hit: at the highest dose activity change, negative = inhibition, usual class: inhibitors; calls by dose curve; tested in HEK293 cells; further: potency means the concentration at half of the fitted maximal effect
HCV inhibitor: inhibitors of hepatitis C virus infection; AID 651820; Huh7.5.1 HCVcc-Cre infection, luciferase reporter, 44 h; Potency, µM (titrated, usually from 41.8 µM), for the others: top-dose activity change, negative = inhibition, most hits filed as inhibitors; hit rate 3.4% among 340,000; further: potency means the concentration at half of the fitted maximal effect
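Antiviral activity was scored by luciferase reporter output from cells infected with HCVcc-Cre (~0.5 moi) in presence of compound, 44 h infection period, cells seeded 1,000/well 4 h prior.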
* hit, by the source's call; ? = inconclusive; . = no result given; [ ] = another dose, or the depositor's remark. Only some compounds are listed: those with a hit (about 14% of all), similar ones and a draw of the others. Unless noted, the call rests on the fitted dose curve; in most records, active means well fitted inhibition curve with a large enough effect; inconclusive means small, poorly fitted or top-dose-only effect, or another doubt; inactive means no such curve, though single readings can be large or run the other way. On the % scale 0 is the no-effect control and ±100 the full control effect.

SMILES	Lassa entry inh	Pf growth 96h	HCMV antiviral	Pf growth 48h	Marburg entry inh	HCV inhibitor
COc1ccc(CCNC(=O)C2CCN(Cc3nc(-c4ccccc4C)oc3C)CC2)cc1OC	-7.3%	15.0%	-17.8	?	?	7.94µM*
CC(=O)N(Cc1ccc(F)cc1)C1=C(NCc2ccccc2)C(=O)c2ccccc2C1=O	6.31µM*	?	.	.	?	5.01µM*
O=S(=O)(c1ccc(N2CCCC2c2nc3ccccc3s2)nc1)N1CCOCC1 (stereo not drawn)	1.7%	11.7µM*	4.9	10.4µM*	?	?
COc1cc(C)c(NC(=O)C(=S)NCCc2ccccc2)cc1C	?	2.33µM*	?	0.8%	?	?
CCOC(=O)C(Cc1c[nH]c2ccccc12)NC(=O)COc1ccc(Cl)c(C)c1 (stereo not drawn)	?	.	43.7	.	.	.
COc1cc(SC)ccc1C(=O)Nc1ccc2c(c1)CCC2	-17.6%[46.1 µM]	-48.9%	61.2	49.5%	?	10µM*
CN(CC(=O)Nc1ccccc1C(F)(F)F)C(=O)c1ccc(-c2ccc(Cl)cc2)o1	?	2.62µM*	-11.3	2.94µM*	13.4%	?
CN(C)C(=O)C[C@@H]1CC[C@@H](NC(=O)C2CCC2)[C@@H](CO)O1	.	.	-8.1	.	.	.
O=C1CCCC2=C1C(c1ccccc1O)C1=C(CCCC1=O)O2	-13.1%	8.28µM*	-0.5	.	?	-7.9%
CC(C)(C)C(=O)OCc1ccc(C2=CC(=O)CC(C)(C)C2=O)cc1	.	.	-13.0	.	.	.
O=C1CN(C(=O)CSc2nc3ccccc3n2CCc2ccccc2)c2ccccc2N1	-11.4%	?	-60.2*	?	?	-8.8%
CCOC1=C(NC(=O)C(C)(C)C)CC(OCC)=C(N2CCOCC2)C1	.	.	.	.	7.0%[46.1 µM]	.
COc1ccccc1CNC(=O)CCc1c(C)nn(-c2ccc(N3CCCC3)nn2)c1C	-9.3%[46.1 µM]	.	?	.	.	.
Cc1nc(C(F)(F)F)ccc1C(=O)N1CCC1(C)C(=O)NS(=O)(=O)c1cccc(F)c1 (stereo not drawn)	.	.	17.7	.	.	.
COc1ccccc1CCNCc1ccc(OC)c(OCc2ccccc2)c1	?	0.0%	?	0.0%	?	10µM*
CN(C)c1ccc(CN(C(=O)/C=C/c2ccco2)C2CCS(=O)(=O)C2)cc1 (stereo not drawn)	0.6%	?	3.9	-2.1%	-9.8%	?
CC(c1nccs1)N(C)C(=O)CCc1nnc(CCc2ccccc2)o1 (stereo not drawn)	8.4%[46.1 µM]	28.4%	-3.0	5.0%	?	11.8%
Cc1ccc(-c2nn(-c3cc(N4CCNCC4)ccc3[N+](=O)[O-])c(=O)c3ccccc23)cc1	?	0.0%	-68.1*	?	?	?
COc1cccc(-c2nc3c(Nc4cccc(F)c4)nccc3[nH]2)c1F	.	.	-11.8	.	.	.
O=C(Nc1ccc(N2CCCCC2)c(Cl)c1)c1ccc(N2CCOCC2)c([N+](=O)[O-])c1	?	?	-80.4*	5.22µM*	?	?
COc1ccc(-c2ccc(F)cc2)cc1[C@H]1[C@H]2C=CC[C@@H](C)[C@@H]2C(=O)N1Cc1ccccc1	.	?	-15.8	11.7µM*	.	-25.4%
CCOC(=O)[C@]12Cc3ccccc3[C@H]1N(CCC(=O)OC)C(=O)c1cc(OC)ccc12	.	.	-99.4*	.	.	.
CC(C)Oc1ccc(C(=O)OCC(=O)NC(=O)NC2CCCC2)cc1	.	-22.9%	-25.7	-28.0%	.	-13.8%
COc1ccc(N(Cc2cc(=O)[nH]c3ccccc23)C(=O)CCl)cc1	?	23.8%	-101.2*	?	?	?
CC1CC(C)CN(S(=O)(=O)c2ccc(C(=O)NNC(=O)c3ccccc3F)cc2)C1 (stereo not drawn)	-25.4%	.	-16.8	.	?	-14.6%
SMILES	Lassa entry inh	Pf growth 96h	HCMV antiviral	Pf growth 48h	Marburg entry inh	HCV inhibitor
O=C(N1CCCC1)C12CC3CC(CC(C3)C1)C2	8.3%	-3.1%	44.1	11.7µM*	21.4%	-17.9%
COC(=O)C1(C)COP(=O)(NC23CC4CC(CC(C4)C2)C3)OC1 (stereo not drawn)	22.8%[46.1 µM]	.	-16.2	.	14.5%	30.2%
COc1ccccc1CN1CC(C(=O)NCC2(O)CCCCC2)CCC1=O (stereo not drawn)	.	.	-64.3*	.	.	.
CCOc1ccc(NC(=O)CSc2nc3ccsc3c(=O)n2CC)cc1	-1.5%[46.1 µM]	.	?	.	.	.
Cc1n[nH]c(C)c1S(=O)(=O)N(CC(=O)Nc1ccc(C(F)(F)F)cc1)c1ccc(C(C)C)cc1	-6.0%[46.1 µM]	.	-96.1*	.	?	.
CCOCCCNC(=S)N1CCCN(c2nc3cc(C)ccc3cc2C#N)CC1	-5.1%[46.1 µM]	0.0%	-23.9	-13.1%	3.7%[46.1 µM]	4.3%
O=C(NCCCN1CCOCC1)c1ccc(Cl)c([N+](=O)[O-])c1	10.7%	.	45.8	.	-3.9%[46.1 µM]	-0.1%
Cc1cccc(CN2CCN(c3ccc(Cl)cc3)CC2)c1	.	?	23.7	32.1%	.	-13.5%
CCOc1ccc(-n2c(=O)c3c4c(sc3n(CC(=O)NC(C)CC)c2=O)CCCC4)cc1 (stereo not drawn)	-14.7%[46.1 µM]	.	-6.4	.	-1.4%[46.1 µM]	.
CCC(=O)N1CCN(c2ccc(NC(=S)NC(=O)COc3ccccc3)cc2)CC1	.	14.7µM*	-33.3	-10.0%	.	-3.0%
Cc1cc(NC(=O)CCC(=O)N(c2ccc(F)cc2)C(C(=O)NC2CCCC2)c2cccnc2)no1 (stereo not drawn)	0.2%	-26.8%	25.1	?	?	7.7%
C#CCn1cnc2c(cnn2-c2ccc(F)cc2)c1=O	4.0%[46.1 µM]	.	-22.0	.	2.7%[46.1 µM]	.
CCOc1c(Cl)cc(CNCc2ccccn2)cc1OC	4.2%[46.1 µM]	43.7%[5.75 µM]	0.0	?	-0.6%[46.1 µM]	13.0%
COc1ccccc1Cc1c(-c2ccccc2)nc2cc(C)c(Br)c(C)n12	.	.	25.5	.	.	.
CCCc1cc(=O)[nH]c(SCC(=O)NC(=O)OCC)n1	23.7%	23.8%	?	.	10.7%	23.6%
COC(=O)c1c(C)cc(O)cc1O	.	.	27.0	.	.	10.6%
C[N+]1(CC2COC(c3ccccc3)(C3CCCCC3)O2)CCCCC1 (stereo not drawn)	.	5.86µM*	.	1.07µM*	.	.
C[C@@H]1O[C@@H](OC[C@@H]2O[C@H](Oc3c(-c4ccc(O)cc4)oc4cc(O)cc(O)c4c3=O)[C@@H](O)[C@H](O)[C@H]2O)[C@H](O)[C@H](O)[C@H]1O	.	.	-20.3	.	.	0.0%
